Among the test systems are NCI-H23 lung; NCI-H226 lung; NCI-H322M lung; HOP-62 NSCLC; NCI-H460 lung; HOP-92 NSCLC; NCI-H522 lung; A549/ATCC NSCLC; 786-0 renal; COLO 205 colon; DU-145 prostate; K-562 leukemia; MALME-3M melanoma; MDA-MB-231 breast; RXF 393 renal; SF-268 CNS; SF-295 CNS; SF-539 CNS; UACC-257 melanoma; M14 melanoma.
Common to all, as to assay: NCI-60 one-dose screen, 48 h (100 = growth as untreated, 0 = no growth, -100 = all killed)
Conditions in all cases: 10 µM unless noted

Several values for one entry are separate records, joined by “and”; a condition that tells them apart may be missing. Equal values may be shown once. This is part of a sample that, as a whole, favours compounds with a hit. Of some 83,000 tested, about 20% had one in any assay.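 Note: values are percent growth. 100 is the growth of untreated cells, values between 100 and 0 indicate rising inhibition; between -100 and 0 indicates cell death.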 Activity calls are given as the source filed them. The calls were made as follows: active = growth percent below 10; inactive = the rest.

For `CCOc1ccc2cc(-c3nn(CC4CCNCC4)c4ncnc(N)c34)ccc2c1`, the growth in the assay on NCI-H23 lung is 77.5% (inactive) and 55.6% (inactive); in the assay with NCI-H226 lung it was 67.5% (inactive) and 52.5% (inactive); with NCI-H322M lung, 91.6% (inactive) and 75.4% (inactive); with HOP-62 NSCLC, 83.2% (inactive) and 64.9% (inactive); with NCI-H460 lung, 96.7% (inactive) and 49.7% (inactive); in the assay on HOP-92 NSCLC it was 72.5% (inactive) and 26.5% (inactive). For the same compound, the growth in the assay with NCI-H522 lung is 86.5% (inactive) and 81.4% (inactive); in the assay on A549/ATCC NSCLC, 85% (inactive) and 59% (inactive); in the assay on 786-0 renal, 91.4% (inactive) and 36% (inactive); in the assay on COLO 205 colon, 93% (inactive) and 15.3% (inactive); in the assay on DU-145 prostate, 108% (inactive) and 57.5% (inactive); in the assay on K-562 leukemia, 59.3% (inactive) and -8.9% (active). The growth in the assay with MALME-3M melanoma is 73.7% (inactive) and -54.7% (active); in the assay on MDA-MB-231 breast it was 86.5% (inactive) and 15.6% (inactive); in the assay with RXF 393 renal, 55.4% (inactive) and 18% (inactive); in the assay on SF-268 CNS, 80.6% (inactive) and 41.1% (inactive); in the assay with SF-295 CNS it was 108% (inactive) and 74.5% (inactive); with SF-539 CNS, 77.4% (inactive) and 40.2% (inactive). Besides, the growth in the assay with UACC-257 melanoma was -52.9% (active); with M14 melanoma, 91.5% (inactive) and -42.6% (active).
In the case of `Cc1nnc(NC/C=C/c2ccccc2)s1`, the growth was 98.5% (inactive) and 2.04% (active) in the assay on NCI-H23 lung; 106% (inactive) and 102% (inactive) with NCI-H226 lung; 88.5% (inactive) and 112% (inactive) in the assay on NCI-H322M lung; 88.7% (inactive) and 111% (inactive) in the assay on HOP-62 NSCLC; 105% (inactive) and 108% (inactive) in the assay with NCI-H460 lung; 91.3% (inactive) and 91.5% (inactive) with HOP-92 NSCLC. In addition, the growth with NCI-H522 lung was 112% (inactive); in the assay on 786-0 renal it was 100% (inactive) and 102% (inactive); with COLO 205 colon, 110% (inactive) and 113% (inactive); in the assay with DU-145 prostate it was 104% (inactive) and 106% (inactive); in the assay with K-562 leukemia, 87.9% (inactive) and 94.2% (inactive); in the assay with MALME-3M melanoma, 99.6% (inactive). Moreover, the growth in the assay with MDA-MB-231 breast was 105% (inactive) and 120% (inactive); with RXF 393 renal it was 102% (inactive); in the assay with SF-268 CNS, 102% (inactive) and 97.3% (inactive); in the assay with SF-295 CNS it was 99.7% (inactive); in the assay with SF-539 CNS, 109% (inactive) and 101% (inactive); with UACC-257 melanoma, 96.9% (inactive). Further, the growth in the assay on M14 melanoma is 101% (inactive) and 104% (inactive).
In the case of `CC1=C(/C=C/C(C)=C/C=C/C(C)=C/C(=O)O)C(C)(C)CCC1`, the growth in the assay on NCI-H23 lung is 86.6% (inactive) and 96.1% (inactive) and 98.3% (inactive); in the assay with NCI-H226 lung, 93% (inactive) and 92.1% (inactive) and 88.2% (inactive); in the assay on NCI-H322M lung, 94.2% (inactive) and 101% (inactive); in the assay on HOP-62 NSCLC it was 73% (inactive) and 75.4% (inactive); in the assay with NCI-H460 lung, 91.2% (inactive) and 91.7% (inactive) and 90.6% (inactive); in the assay with HOP-92 NSCLC, 66.8% (inactive) and 77% (inactive) and 26.4% (inactive). For the same compound, the growth in the assay with NCI-H522 lung is 64.8% (inactive) and 79.3% (inactive); with 786-0 renal it was 96.6% (inactive) and 85.6% (inactive) and 102% (inactive); in the assay on COLO 205 colon, 108% (inactive) and 93.2% (inactive) and 145% (inactive); with DU-145 prostate, 103% (inactive) and 83.3% (inactive); in the assay with K-562 leukemia, 108% (inactive) and 89.5% (inactive); in the assay on MALME-3M melanoma, 69.1% (inactive) and 35.6% (inactive) and 70.6% (inactive). Besides, the growth with MDA-MB-231 breast is 78.1% (inactive) and 82.2% (inactive) and 85.1% (inactive); in the assay on RXF 393 renal, 94.2% (inactive) and 89.6% (inactive) and 91.3% (inactive); in the assay with SF-268 CNS it was 91.7% (inactive) and 92.9% (inactive) and 101% (inactive); in the assay with SF-295 CNS, 69.3% (inactive) and 88.1% (inactive) and 114% (inactive); in the assay with SF-539 CNS, 88.7% (inactive) and 62.2% (inactive) and 86.1% (inactive); in the assay with UACC-257 melanoma, 94.7% (inactive) and 82.5% (inactive) and 93.9% (inactive). Besides, in the assay with M14 melanoma, the growth was 109% (inactive) and 95.3% (inactive) and 91.5% (inactive).
`CCOc1ccc(Nc2c3ccccc3nc3ccccc23)cc1`: the growth in the assay with NCI-H23 lung was 92.1% (inactive) and 36.3% (inactive) and 18.6% (inactive); with NCI-H226 lung, -12.9% (active) and 19.1% (inactive); in the assay with NCI-H322M lung, 99.3% (inactive) and 44.4% (inactive) and 38.3% (inactive); with HOP-62 NSCLC, 92.5% (inactive) and 37.1% (inactive) and 42.1% (inactive); in the assay on NCI-H460 lung, 93.6% (inactive) and 3.2% (active) and 4.66% (active); in the assay with HOP-92 NSCLC it was 72.2% (inactive) and -5.95% (active) and -4.39% (active). Further, the growth in the assay with NCI-H522 lung is 10.1% (inactive) and 35.9% (inactive); in the assay on A549/ATCC NSCLC, 87.5% (inactive) and 12.3% (inactive) and 21% (inactive); in the assay with 786-0 renal it was 84.8% (inactive) and 30.1% (inactive) and 43.7% (inactive); in the assay with COLO 205 colon it was 103% (inactive) and -11.2% (active) and 24.5% (inactive); in the assay on DU-145 prostate, 104% (inactive) and 23.1% (inactive) and 35.2% (inactive); in the assay with K-562 leukemia, 81.3% (inactive) and 6.44% (active) and 3.81% (active). Besides, the growth in the assay with MALME-3M melanoma is 99% (inactive) and 5.36% (active) and 13.2% (inactive); with MDA-MB-231 breast, 94.2% (inactive) and 45.9% (inactive) and 48.4% (inactive); in the assay on RXF 393 renal, 83.7% (inactive) and -4.09% (active) and 10% (active); in the assay with SF-268 CNS, 108% (inactive) and 34.7% (inactive) and 45.7% (inactive); in the assay on SF-295 CNS, 65.7% (inactive) and 28.8% (inactive) and 17.1% (inactive); with SF-539 CNS, 94.5% (inactive) and 17.9% (inactive) and 11% (inactive). Moreover, the growth in the assay on UACC-257 melanoma was 96% (inactive) and 24.7% (inactive) and 44.7% (inactive); in the assay with M14 melanoma it was 95% (inactive) and 19.4% (inactive) and 40.4% (inactive).
For `COc1ccc(-c2cn[nH]c2-c2cc(OC)c(OC)c(OC)c2)cc1N`, the growth with NCI-H23 lung was 22.5% (inactive) and 28.3% (inactive); in the assay with NCI-H226 lung, 69.4% (inactive) and 50.2% (inactive); with NCI-H322M lung it was 45.3% (inactive) and 36.2% (inactive); in the assay with HOP-62 NSCLC, 52.2% (inactive) and 35.6% (inactive); with NCI-H460 lung, 4.87% (active) and 8.68% (active); with HOP-92 NSCLC, 53.9% (inactive) and 22.5% (inactive). For the same compound, the growth with NCI-H522 lung is 0.102% (active) and 3.18% (active); in the assay on A549/ATCC NSCLC, 12.4% (inactive) and 23% (inactive); in the assay on 786-0 renal it was 18.1% (inactive) and 25.6% (inactive); in the assay with COLO 205 colon, -55.7% (active) and -53.2% (active); in the assay on DU-145 prostate, 13.8% (inactive) and 3.66% (active); in the assay with K-562 leukemia it was 11% (inactive) and 11.5% (inactive). Also, the growth was 78.7% (inactive) and 44.3% (inactive) with MALME-3M melanoma; 22.9% (inactive) and 14.6% (inactive) in the assay on MDA-MB-231 breast; 19.3% (inactive) with RXF 393 renal; 26.5% (inactive) and 48.8% (inactive) with SF-268 CNS; 3.28% (active) and 17.5% (inactive) in the assay on SF-295 CNS; 1.73% (active) and -4.41% (active) in the assay on SF-539 CNS. Besides, the growth with UACC-257 melanoma was 66.7% (inactive); with M14 melanoma, 10.5% (inactive) and 15% (inactive).
`O=C(CN1CCOCC1)N1CCOCC1`: the growth in the assay with NCI-H23 lung is 110% (inactive) and 104% (inactive); in the assay with NCI-H226 lung, 105% (inactive) and 113% (inactive); in the assay on NCI-H322M lung, 92% (inactive) and 110% (inactive); in the assay on HOP-62 NSCLC, 106% (inactive) and 112% (inactive); in the assay with NCI-H460 lung, 111% (inactive) and 114% (inactive); in the assay on HOP-92 NSCLC, 75.3% (inactive). Moreover, the growth in the assay with NCI-H522 lung was 75.3% (inactive) and 101% (inactive); in the assay with A549/ATCC NSCLC, 103% (inactive); in the assay with 786-0 renal it was 102% (inactive) and 108% (inactive); in the assay on COLO 205 colon it was 115% (inactive) and 105% (inactive); in the assay on DU-145 prostate, 120% (inactive) and 117% (inactive); in the assay on K-562 leukemia it was 102% (inactive) and 108% (inactive). In addition, the growth in the assay with MALME-3M melanoma was 90.6% (inactive); in the assay with MDA-MB-231 breast, 108% (inactive) and 98.1% (inactive); in the assay with RXF 393 renal, 126% (inactive) and 119% (inactive); in the assay on SF-268 CNS, 108% (inactive) and 115% (inactive); in the assay on SF-295 CNS it was 113% (inactive) and 104% (inactive); with SF-539 CNS it was 111% (inactive) and 101% (inactive). The growth is 107% (inactive) and 106% (inactive) with UACC-257 melanoma; 97.4% (inactive) and 106% (inactive) in the assay with M14 melanoma.
For `c1ccc2c(CC3=NCCN3)cccc2c1`, the growth with NCI-H23 lung was 96.3% (inactive) and 98.5% (inactive); in the assay with NCI-H226 lung, 91.4% (inactive) and 100% (inactive); in the assay on NCI-H322M lung, 98.1% (inactive) and 115% (inactive); in the assay on HOP-62 NSCLC, 112% (inactive) and 98.8% (inactive); in the assay with NCI-H460 lung, 108% (inactive) and 105% (inactive); in the assay with HOP-92 NSCLC it was 82.3% (inactive) and 87.7% (inactive). Further, the growth in the assay with NCI-H522 lung was 103% (inactive) and 90% (inactive); in the assay with A549/ATCC NSCLC, 97.6% (inactive) and 93.8% (inactive); with 786-0 renal it was 98.3% (inactive) and 99.9% (inactive); with COLO 205 colon, 113% (inactive) and 112% (inactive); with DU-145 prostate, 123% (inactive) and 114% (inactive); in the assay on K-562 leukemia it was 115% (inactive) and 107% (inactive). Besides, the growth was 104% (inactive) and 113% (inactive) in the assay with MALME-3M melanoma; 105% (inactive) and 109% (inactive) with MDA-MB-231 breast; 105% (inactive) and 102% (inactive) with RXF 393 renal; 114% (inactive) and 109% (inactive) with SF-268 CNS; 94.3% (inactive) and 100% (inactive) in the assay on SF-295 CNS; 102% (inactive) and 95.8% (inactive) with SF-539 CNS. Moreover, the growth is 101% (inactive) and 97.1% (inactive) in the assay with UACC-257 melanoma; 97.1% (inactive) and 99.3% (inactive) with M14 melanoma.

The record behind these values is PubChem BioAssay (NCI).
